Reference: PubChem BioAssay
A number with no mark means an inactive call. For some assays here: Measured potencies and affinities stand elsewhere. The source made the active and inactive calls. Unless noted, no rule for the calls is given here.

Legend:
[1] = antimalarial activity against Dd2 strain (AID 2302;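 active = growth inhibition above 50% at the single 2 µM test dose, taken to imply half-maximal potency below 2 µM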;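 also: 0% = DMSO untreated growth and 100% = chloroquine plus artemisinin killed control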); conditions: P. falciparum Dd2 in RBCs, LDH growth readout, 72 h; at 2 µM; hits give high values
[2] = HepG2 cytotoxicity, primary screen, cytotoxicity control for P. falciparum antimalarial project, cell-based, ATP luminescence (AID 2303;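 active = inhibition above 50%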;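 also: 0% = DMSO wells and 100% = digitonin-killed cells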); conditions: HepG2 viability, 24-48 h, at 10 µM, hits give high values
[3] = target: L-lactate dehydrogenase (Plasmodium falciparum (isolate CDC / Honduras)) (UniProt Q27743); test: PfLDH activity inhibition – cell lysate, 3D7 strain, counter-screen for P. falciparum growth inhibition project (AID 2304);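 also: 0% = vehicle and 100% = reference inhibitor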; conditions: P. falciparum 3D7 crude extract, LDH APAD/NBT absorbance; at 2 µM; hits give high values
L-lactate dehydrogenase (Plasmodium falciparum (isolate CDC / Honduras)), sequence (Q27743 whole entry, looked up): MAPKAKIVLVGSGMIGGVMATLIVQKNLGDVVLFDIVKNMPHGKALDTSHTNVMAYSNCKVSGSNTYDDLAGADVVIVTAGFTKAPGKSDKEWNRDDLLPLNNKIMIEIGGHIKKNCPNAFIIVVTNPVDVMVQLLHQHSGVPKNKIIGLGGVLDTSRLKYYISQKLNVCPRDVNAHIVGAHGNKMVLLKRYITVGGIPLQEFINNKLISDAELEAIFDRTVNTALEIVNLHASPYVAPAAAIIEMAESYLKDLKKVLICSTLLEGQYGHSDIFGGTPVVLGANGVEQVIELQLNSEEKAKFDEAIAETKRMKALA

[4] = inhibition of 3D7 malaria parasite growth – strain 3D7 (AID 2306);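 also: 0% = DMSO wells and 100% = chloroquine plus artemisinin control wells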; conditions: P. falciparum 3D7 erythrocytic growth, LDH absorbance, 72 h; at 2 µM; hits give high values
[5] = target: Calcium-dependent protein kinase 1 (Plasmodium falciparum (isolate 3D7)) (UniProt P62344); test: PfCDPK1 kinase inhibitors, biochemical, TCAMS library (AID 1159585; cut-off not given, nearly all actives have IC50 up to about 0.98 µM;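 also: inhibitors leave more ATP so luminescence rises with inhibition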); conditions: recombinant PfCDPK1, Kinase-Glo ATP depletion luminescence
Calcium-dependent protein kinase 1 (Plasmodium falciparum (isolate 3D7)), sequence (P62344 whole entry, looked up): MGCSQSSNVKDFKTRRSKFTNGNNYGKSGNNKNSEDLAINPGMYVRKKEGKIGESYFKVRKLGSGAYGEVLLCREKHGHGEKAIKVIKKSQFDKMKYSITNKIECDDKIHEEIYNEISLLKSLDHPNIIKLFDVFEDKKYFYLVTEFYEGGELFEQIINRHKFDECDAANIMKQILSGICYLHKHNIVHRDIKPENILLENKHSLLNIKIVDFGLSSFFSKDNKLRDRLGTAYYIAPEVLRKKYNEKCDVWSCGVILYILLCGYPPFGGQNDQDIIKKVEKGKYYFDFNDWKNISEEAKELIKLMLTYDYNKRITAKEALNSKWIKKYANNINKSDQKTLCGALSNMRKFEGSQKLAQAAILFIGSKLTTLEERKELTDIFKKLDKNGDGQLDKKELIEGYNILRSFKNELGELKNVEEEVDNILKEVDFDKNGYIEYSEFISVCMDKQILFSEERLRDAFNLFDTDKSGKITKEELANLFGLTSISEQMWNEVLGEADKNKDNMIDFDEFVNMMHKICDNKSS

[6] = target: Plasmodium falciparum protein kinase 6 (PK6, PF3D7_1337100) (UniProt Q8IDW1); test: PfPK6 kinase inhibitors, biochemical, TCAMS library (AID 1159586); conditions: recombinant PfPK6, Kinase-Glo ATP depletion luminescence
Plasmodium falciparum protein kinase 6 (PK6, PF3D7_1337100), sequence (Q8IDW1 1-305): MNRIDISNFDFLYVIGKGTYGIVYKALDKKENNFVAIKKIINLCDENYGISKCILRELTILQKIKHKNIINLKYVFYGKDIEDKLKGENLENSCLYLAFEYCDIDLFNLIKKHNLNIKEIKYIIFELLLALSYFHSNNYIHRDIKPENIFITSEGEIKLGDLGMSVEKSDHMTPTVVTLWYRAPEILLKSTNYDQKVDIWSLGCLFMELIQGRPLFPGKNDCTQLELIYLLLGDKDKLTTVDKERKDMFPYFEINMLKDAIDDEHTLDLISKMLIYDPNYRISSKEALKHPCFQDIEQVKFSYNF

[7] = target: Protein kinase 7 (PK7), Plasmodium falciparum 3D7 (PF3D7_0213400) (UniProt Q7YTF7); test: inhibition of Plasmodium PK7 catalytic activity – biochemical, TCAMS antimalarial set, Kinase-Glo luminescence (AID 1159587); conditions: recombinant PfPK7, Kinase-Glo ATP depletion luminescence
Protein kinase 7 (PK7), Plasmodium falciparum 3D7 (PF3D7_0213400), sequence (Q7YTF7 1-343): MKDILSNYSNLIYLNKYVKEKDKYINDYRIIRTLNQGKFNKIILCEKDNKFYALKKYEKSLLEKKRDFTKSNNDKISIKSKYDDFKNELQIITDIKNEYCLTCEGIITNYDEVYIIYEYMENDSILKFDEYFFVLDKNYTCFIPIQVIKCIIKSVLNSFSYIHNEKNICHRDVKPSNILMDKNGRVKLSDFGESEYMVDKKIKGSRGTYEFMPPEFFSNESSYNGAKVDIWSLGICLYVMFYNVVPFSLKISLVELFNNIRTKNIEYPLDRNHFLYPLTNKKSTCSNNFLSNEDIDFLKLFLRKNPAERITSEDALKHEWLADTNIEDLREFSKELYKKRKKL

[8] = target: Calcium-dependent protein kinase 4 (Plasmodium falciparum (isolate 3D7)) (UniProt Q8IBS5); test: PfCDPK4 kinase inhibitors, biochemical, TCAMS library (AID 1159588; cut-off not given, nearly all actives have IC50 up to about 0.91 µM); conditions: recombinant PfCDPK4, Kinase-Glo ATP depletion luminescence
Calcium-dependent protein kinase 4 (Plasmodium falciparum (isolate 3D7)), sequence (Q8IBS5 whole entry, looked up): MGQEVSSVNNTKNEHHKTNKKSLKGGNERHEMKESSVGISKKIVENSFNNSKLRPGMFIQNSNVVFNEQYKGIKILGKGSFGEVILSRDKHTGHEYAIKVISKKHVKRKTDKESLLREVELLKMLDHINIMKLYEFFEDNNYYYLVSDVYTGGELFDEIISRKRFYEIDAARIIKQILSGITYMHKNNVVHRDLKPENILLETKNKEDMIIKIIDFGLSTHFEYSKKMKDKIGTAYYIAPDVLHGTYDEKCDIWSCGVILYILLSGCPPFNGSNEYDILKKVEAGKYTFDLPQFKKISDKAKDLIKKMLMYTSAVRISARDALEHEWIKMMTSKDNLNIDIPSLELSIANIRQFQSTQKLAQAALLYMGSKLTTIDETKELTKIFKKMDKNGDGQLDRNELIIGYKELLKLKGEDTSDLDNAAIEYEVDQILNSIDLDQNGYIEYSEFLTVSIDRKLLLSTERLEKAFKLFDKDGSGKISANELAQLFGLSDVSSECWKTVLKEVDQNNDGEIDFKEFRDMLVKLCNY

| Compound | growth inhibition [1] | inhibition [2] | inhibition [3] | growth inhibition [4] | outcome [5] | outcome [6] | outcome [7] | outcome [8] |
| --- | --- | --- | --- | --- | --- | --- | --- | --- |
| COc1ccc(C2NCCc3c2[nH]c2ccccc32)cc1CN1CCN(c2ccc(F)cc2)CC1 (stereo unspecified) | 56% (active) | 37% | -1% | 97% (active) | inactive | inactive | inactive | inactive |
| CN(C)CCN(C)C(=O)c1cc(-c2ccncc2)c(-c2ccc(Cl)c(O)c2)o1 | 34% | -11% | 0% | 97% (active) | inactive | inactive | inactive | inactive |
| CCCN(CCC)S(=O)(=O)c1ccc(C(=O)Nc2nc3ccc(-c4cc(=O)[nH]c(Nc5ccccc5Cl)n4)cc3[nH]2)cc1 | 98% (active) | 1% | -4% | 100% (active) | inactive | inactive | inactive | inactive |
| COc1ccc2ncc(Cl)c([C@H](O)CN3CCC(NCc4cc5c(cn4)OCCO5)CC3)c2c1 | 100% (active) | 10% | 1% | 100% (active) | inactive | inactive | inactive | inactive |
| CC(NC(=O)c1ccc(O)c(-c2ccc(Cl)c(Cl)c2)c1)C(=O)NCCN1CCCCC1 (stereo unspecified) | 3% | -2% | 2% | 97% (active) | inactive | inactive | inactive | inactive |
| CCCCCCn1c(Sc2ccc(C#N)c([N+](=O)[O-])c2)nnc1-c1ccccc1 | 41% | 23% | -1% | 97% (active) | inactive | inactive | inactive | inactive |
| N#Cc1ccc2c(c1)CCN(CCC1CCC(NC(=O)c3ccc(-c4ccccn4)s3)CC1)CC2 (stereo unspecified) | 9% | 16% | 1% | 92% (active) | inactive | inactive | inactive | inactive |
| COc1ccc(CNCc2ccc(-c3cccc(-c4nc5ccccc5[nH]4)c3)cc2)cc1 | 85% (active) | 57% (active) | -3% | 101% (active) | inactive | inactive | inactive | inactive |
| CCN(CC)CCN(Cc1ccc(-c2ccc(C(F)(F)F)cc2)cc1)C(=O)Cn1c(CCc2ccc(F)c(F)c2F)nc(=O)c2ccc(F)cc21 | 46% | 19% | -1% | 98% (active) | inactive | inactive | inactive | inactive |
| O=C(NCCc1cccc(Cl)c1Cl)c1ccc(N2CCN(c3ccncc3)CC2)nc1 | 79% (active) | 38% | 2% | 101% (active) | inactive | inactive | inactive | inactive |
| Cc1cccc2[nH]c(-c3ccc(-c4cccc(CN5CCN(CC6CCCN(C)C6)CC5)c4)s3)nc12 (stereo unspecified) | 99% (active) | 47% | 4% | 100% (active) | inactive | inactive | inactive | inactive |
| CCN(CCCN1CCCCC1)c1cc(C)nc(Nc2cc(F)cc(F)c2)n1 | 64% (active) | 15% | 5% | 102% (active) | inactive | inactive | inactive | inactive |
| Cc1cc(N[C@@H](Cc2ccccc2)C(=O)Nc2ccccc2)nc(NCC2CCCCC2)n1 | 55% (active) | 12% | 1% | 98% (active) | inactive | inactive | inactive | inactive |
| CC(C)CC(=O)N1CCNC[C@@H]1C(=O)NCCSCc1c(F)cccc1Cl | 3% | 1% | 0% | 86% (active) | inactive | inactive | inactive | inactive |
| COc1ccc2nc(C)cc(Nc3ccc(N4CCN(C)CC4)cc3)c2c1 | 3% | 1% | -1% | 101% (active) | inactive | inactive | inactive | inactive |
| CC(=O)N(C)c1cccc(C(=O)Nc2cccc(-c3ccc(-c4nc5ccc(C(F)(F)F)cc5[nH]4)cc3)c2)c1 | 31% | 63% (active) | -2% | 90% (active) | inactive | inactive | inactive | inactive |
| Cc1cc(=O)[nH]c(-n2nc(C)cc2NC(=O)C2(c3ccc(Cl)cc3)CCCC2)n1 | 97% (active) | 30% | 5% | 96% (active) | inactive | inactive | inactive | inactive |
| O=C(NCc1cccc(F)c1)Nc1cccc(-c2cccc(-c3nc4ccc(C(F)(F)F)cc4[nH]3)c2)c1 | 32% | 55% (active) | -7% | 93% (active) | inactive | inactive | inactive | inactive |
| CCOc1cc(Cc2cnc(N)nc2N)cc(OCC)c1OCC | 0% | -1% | 5% | 97% (active) | inactive | inactive | inactive | inactive |
| Cc1ccc(C(CC(=O)Nc2nccs2)c2ccc(OC(C)C)cc2)cc1 (stereo unspecified) | 90% (active) | 5% | 3% | 94% (active) | inactive | inactive | inactive | inactive |
| N#Cc1cc(C(=O)c2cc(Cl)ccc2O)cn(-c2cccc(C(F)(F)F)c2)c1=O | 7% | -1% | -2% | 87% (active) | inactive | inactive | inactive | inactive |

| Compound | growth inhibition [1] | inhibition [2] | inhibition [3] | growth inhibition [4] | outcome [5] | outcome [6] | outcome [7] | outcome [8] |
| --- | --- | --- | --- | --- | --- | --- | --- | --- |
| CN1CCCC(CN2CCN(Cc3ccc(-c4cccc(-c5nc6ccccc6[nH]5)c4)cc3)CC2)C1 (stereo unspecified) | 100% (active) | 57% (active) | -3% | 101% (active) | inactive | inactive | inactive | inactive |
| O=S(=O)(NCCN1CCCC1)c1cccc(-c2cccc(CNCc3ccsc3)c2)c1 | 55% (active) | 69% (active) | 6% | 101% (active) | inactive | inactive | inactive | inactive |
| CC(C)NCc1ccc(-c2ccc(NC(=O)c3ccc(C#N)cc3)cc2)cc1 | 0% | 23% | -2% | 90% (active) | inactive | inactive | inactive | inactive |
| CCCCNCc1ccc(-c2nc(CN(Cc3ccc(Cl)c(Cl)c3)C(=O)CN(C)C)cs2)cc1 | 51% (active) | 36% | 7% | 100% (active) | inactive | inactive | inactive | inactive |
| CCCCCCCCOc1ccc(N2C(N)=NC(N)=NC2(C)C)cc1 | -6% | 31% | -4% | 100% (active) | inactive | inactive | inactive | inactive |
| COc1ccc(-c2cc(C(F)(F)F)n3ncc(C(=O)Nc4cc(C)ccc4O)c3n2)cc1OC | 100% (active) | 2% | 0% | 100% (active) | inactive | inactive | inactive | inactive |
| O=C(/C=C/c1ccc(Cl)cc1)NCCCCCN1CCCN(C(=O)Nc2cccc(Cl)c2)CC1 | 10% | 19% | -3% | 85% (active) | inactive | inactive | inactive | inactive |
| C=C(C)Cn1cc(C2CCN(CCN3CCC(CNC(=O)c4ccc(-c5ccc(C#N)cc5)cc4)CC3)CC2)c2ccccc21 | 94% (active) | 64% (active) | -3% | 99% (active) | inactive | inactive | inactive | inactive |
| Fc1ccc2nc(-c3cccc(-c4ccc(CNCc5cnn(-c6ccccc6)n5)cc4)c3)[nH]c2c1 | 22% | 18% | -3% | 98% (active) | inactive | inactive | inactive | inactive |
| CC1(C)Cc2c(oc3ncn(CCn4cnc5oc6c(c5c4=N)CC(C)(C)SC6)c(=N)c23)CS1 | 93% (active) | -11% | 0% | 98% (active) | inactive | inactive | inactive | inactive |
| CC(=O)N(C)C1CCN(Cc2ccc(-c3cccc(-c4nc5ccc(F)cc5[nH]4)c3)cc2)C1 (stereo unspecified) | 79% (active) | 28% | 6% | 100% (active) | inactive | inactive | inactive | inactive |
| CCC(c1ccccc1)c1nn2c(-c3cccs3)nnc2s1 (stereo unspecified) | 95% (active) | 10% | -4% | 97% (active) | inactive | inactive | inactive | inactive |
| CCCCOC(=O)[C@H](CCC)NC(=O)c1ccc(NS(=O)(=O)c2ccc3nc(N)[nH]c(=O)c3c2)cc1 | 3% | 66% (active) | -1% | 99% (active) | inactive | inactive | inactive | inactive |
| COc1ccc(C2C(C(=O)OC3CCCCC3)=C(C)NC3=C2C(=O)CCC3)cc1Br (stereo unspecified) | 94% (active) | 7% | -7% | 95% (active) | inactive | inactive | inactive | inactive |
| CCOC(=O)c1ccc(NC(=O)Nc2cccc(-c3cccc(-c4nc5ccc(F)cc5[nH]4)c3)c2)cc1 | 100% (active) | 85% (active) | 6% | 101% (active) | inactive | inactive | inactive | inactive |
| CCCC1N=C(N)N=C(N)N1c1ccc(CC)cc1 (stereo unspecified) | 4% | 11% | 1% | 94% (active) | inactive | inactive | inactive | inactive |
| CC(C)C(=O)Nc1c(F)cc(F)cc1CCc1ccc(O)cc1 | 91% (active) | – | 2% | 90% (active) | inactive | inactive | inactive | inactive |
| CCN1CCC(N(Cc2ccc(-c3ccc(C(F)(F)F)cc3)cc2)C(=O)Cn2c(SCc3ccc(F)cc3)nc(=O)c3c2CCC3)CC1 | 96% (active) | 46% | 2% | 90% (active) | inactive | inactive | inactive | inactive |
| Cc1sc(C)c(CNCCCNc2cc(=O)c3ccccc3[nH]2)c1Br | 15% | -4% | -2% | 93% (active) | inactive | inactive | inactive | inactive |
| COc1cccc2c(O)c(CNC3CCCCC3)ccc12 | 98% (active) | – | 3% | 100% (active) | inactive | inactive | inactive | inactive |
